# Target: C5AR1
# Assay: pooled miR-30 sensor sort-seq; sequence = guide strand
# Details: shRNA
row,Sequence,sensor-assay potency score (higher = more potent)
1,TTTTAAGCGAGAATCTTTCTAC,0.0632
2,TAACTCACTTACAAGAGCTTAG,-0.132
3,TCTACTTGTCTGTATTCTGAGT,-0.792
4,TGATGCTGTACAATGGACGTGA,0.655
5,TACTTGTCTGTATTCTGAGTTC,-0.656
6,TACTCCTCCCGGACCACCCGGT,-0.108
7,TTCAGTCAACACGTTCCGGAGG,-1.26
8,TTCAGCAGCAGGAAGGTGGGTG,0.301
9,TTCTACTTGTCTGTATTCTGAG,0.386
10,AAGTGTAACAAATCGTGAGCGT,-0.136
11,TACATATTTTCCAACTTGCCAT,-0.462
12,TTATTCAGCAGCAGGAAGGTGG,-0.586
13,TTGAGGTCCAGGGTATCCTTGT,-0.809
14,TTAGAAGTTTTATCCACAGGGG,-0.274
15,TTAAACACCAGCAGAAAGCGGT,-0.159

# Target: C5orf51
# Assay: as above
# Details: shRNA
row,Sequence,sensor-assay potency score (higher = more potent)
1,TTGTATTCCATTCTTGTTCTTT,-0.072
2,TTCAATATCAGAACTTCTGTAA,0.18
3,TATTAGTGACATAACATCTGTA,0.937
4,TTAACTAAGTCTAAAAGCCTAG,-0.498
5,TTTAGCTGTGTCTAGATCTTGG,0.753
6,TATCTTAATGTAATACCGCTGT,-0.406
7,TTGATGGATTTGAACATTCTTT,-0.74
8,AAAATCTTCATCTACTAGCTTG,-0.0873
9,TAGAACATGATTACACAGGATG,-0.681
10,TTAACTGGATAGGACATCGATA,-1.18
11,TTTATCTTCATTACTCACTTGA,1.06
12,TTATTAGTGACATAACATCTGT,-0.587

# Target: C5orf56
# Assay: as above
# Details: shRNA
row,Sequence,sensor-assay potency score (higher = more potent)
1,TTGATGACGAGGAAAAAGGAGA,-0.938
2,TTATAAGCTGCATGAGAGCAGG,-0.803
3,AACACTTGCTGAATAAATGAGT,-0.962
4,TTCACTGCTGCATTGCTGCCAT,-0.146
5,TTGAAGATTCCCTTGGTGTGTT,0.717
6,TCCAATAGGCTACAAACTCTGG,-1.19
7,TTTCTTTCCAGAATCTTGGCTG,0.311
8,AATCTTGGCTGTAAGCAGCAGA,-0.53
9,TTTGAAGATTCCCTTGGTGTGT,-0.413
10,TTCTTTCCAGAATCTTGGCTGT,0.101
11,AAAGGAGACATTTCTTTCCAGA,-0.416
12,TTGTTCACTGCTGCATTGCTGC,-0.868

# Reference: the OligoGym collection
